The nature of assay [1]: qHTS of pediatric cancer cell lines to identify multiple opportunities for drug repurposing: Primary screen for Rh30 cells (AID 1347107). Further: nearly all actives have a fitted effect of over 75% in size. Further: potency means the concentration at half of the fitted maximal effect. The method, boiled down:
(§1)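 Cells (500-1,000/well) rested 5 h, then received compounds for 48 h; metabolically active cells were measured by CellTiter-Glo luminescence. Final concentrations spanned up to 46 µM (MIPE, 11-point) or 0.59 nM-46 µM (NPC, 8-point) in primary screens, 11-point in follow-ups.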
In general terms: Quantitative high-throughput screening tests each substance at several concentrations.

Assay [2] is described as follows: qHTS of pediatric cancer cell lines to identify multiple opportunities for drug repurposing: Primary screen for Rh41 cells (AID 1347108). Further: nearly all actives have a fitted effect of over 70% in size. Further: potency means the concentration at half of the fitted maximal effect. In outline: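 500-1,000 cells/well; 5 h pre-incubation 37 °C/5% CO2; compound pinned; 48 h; CellTiter-Glo, 15 min RT; luminescence. MIPE 11-pt from 0.78 nM, NPC 8-pt from 0.59 nM final. Bortezomib 2.3 µM final as positive control.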

A short description of assay [3]: qHTS of pediatric cancer cell lines to identify multiple opportunities for drug repurposing: Confirmatory screen for NB1643 cells (AID 1347109). Further: nearly all actives have a fitted effect of over 45% in size. Further: potency means the concentration at half of the fitted maximal effect. In outline:
as §1

Assay [4] is described as follows: qHTS of pediatric cancer cell lines to identify multiple opportunities for drug repurposing: Confirmatory screen for A673 cells (AID 1347110).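 Further: cells exposed to compound for 48 h before the viability read; nearly all actives have a fitted effect of over 65% in size.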 Further: potency means the concentration at half of the fitted maximal effect. In outline: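 Cells plated at 500-1,000/well were treated five hours later with multi-point dilutions up to 46 µM final. After two days, CellTiter-Glo was added and luminescence read.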
The nature of assay [5]: qHTS of pediatric cancer cell lines to identify multiple opportunities for drug repurposing: Confirmatory screen for LAN-5 cells (AID 1347113). Further: nearly all actives have a fitted effect of over 65% in size. Further: potency means the concentration at half of the fitted maximal effect. In outline: as §1
A short description of assay [6]: qHTS of pediatric cancer cell lines to identify multiple opportunities for drug repurposing: Confirmatory screen for BT-37 cells (AID 1347117). Further: nearly all actives have a fitted effect of over 55% in size. Further: potency means the concentration at half of the fitted maximal effect. The method, boiled down: as §1
Assay [7] can be described thus: qHTS of pediatric cancer cell lines to identify multiple opportunities for drug repurposing: Confirmatory screen for TC32 cells (AID 1347118).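 Further: cells exposed to compound for 48 h before the read; nearly all actives have a fitted effect of over 65% in size.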 Further: potency means the concentration at half of the fitted maximal effect. In outline:
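Measured quantity: luminescence from CellTiter-Glo, reflecting metabolically active TC32 cells following 48 h of compound. Curves came straight from multi-point titrations, with 8 or 11 points in primary and 11 in confirmatory screening.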

A short description of assay [8]: qHTS of pediatric cancer cell lines to identify multiple opportunities for drug repurposing: Confirmatory screen for MG 63 (6-TG R) cells (AID 1347119). Further: nearly all actives have a fitted effect of over 55% in size. Further: potency means the concentration at half of the fitted maximal effect. In outline:
as §1

Assay [9] is described as follows: qHTS of pediatric cancer cell lines to identify multiple opportunities for drug repurposing: Confirmatory screen for control Hh wild type fibroblast cells (AID 1347121). Further: nearly all actives have a fitted effect of over 70% in size. Further: potency means the concentration at half of the fitted maximal effect. The method, boiled down: as §1
Assay [10] in a line: qHTS of pediatric cancer cell lines to identify multiple opportunities for drug repurposing: Confirmatory screen for RD cells (AID 1347124).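 Further: cells exposed to compound for 48 h before viability readout; nearly all actives have a fitted effect of over 65% in size.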 Further: potency means the concentration at half of the fitted maximal effect. The method, boiled down:
as §1

Assay [11] is described as follows: qHTS of pediatric cancer cell lines to identify multiple opportunities for drug repurposing: Confirmatory screen for Rh18 cells (AID 1347125). Further: nearly all actives have a fitted effect of over 55% in size. Further: potency means the concentration at half of the fitted maximal effect. The method, boiled down: as §1
Assay [12] in a line: qHTS of pediatric cancer cell lines to identify multiple opportunities for drug repurposing: Confirmatory screen for Saos-2 cells (AID 1347127). Further: nearly all actives have a fitted effect of over 60% in size. Further: potency means the concentration at half of the fitted maximal effect. The method, boiled down:
as §1

The nature of assay [13]: qHTS of pediatric cancer cell lines to identify multiple opportunities for drug repurposing: Confirmatory screen for OHS-50 cells (AID 1347128).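 Further: compound exposure lasted 48 h at 37 degrees C; nearly all actives have a fitted effect of over 55% in size.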 Further: potency means the concentration at half of the fitted maximal effect. The method, boiled down:
as §1

A short description of assay [14]: qHTS of pediatric cancer cell lines to identify multiple opportunities for drug repurposing: Confirmatory screen for SK-N-SH cells (AID 1347129).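 Further: cells exposed to compound for 48 h before viability read; nearly all actives have a fitted effect of over 60% in size.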 Further: potency means the concentration at half of the fitted maximal effect. In outline:
as §1

A short description of assay [15]: qHTS of pediatric cancer cell lines to identify multiple opportunities for drug repurposing: Confirmatory screen for SJ-GBM2 cells (AID 1347116). Further: nearly all actives have a fitted effect of over 60% in size. Further: potency means the concentration at half of the fitted maximal effect. The method, boiled down: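 Viability measured as metabolically active cells via CellTiter-Glo luminescence following 48 hours of compound exposure, 11-point dilutions in confirmatory testing. 500-1,000 cells/well plated 5 hours before dosing; controls were DMSO and 2.3 µM bortezomib.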

The nature of assay [16]: qHTS of pediatric cancer cell lines to identify multiple opportunities for drug repurposing: Confirmatory screen for U-2 OS cells (AID 1347122). Further: nearly all actives have a fitted effect of over 65% in size. Further: potency means the concentration at half of the fitted maximal effect. The method, boiled down:
as §1

Assay [17] in a line: qHTS of pediatric cancer cell lines to identify multiple opportunities for drug repurposing: Confirmatory screen for Rh41 cells (AID 1347123).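 Further: 48 h compound exposure; nearly all actives have a fitted effect of over 60% in size.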 Further: potency means the concentration at half of the fitted maximal effect. The method, boiled down:
as §1

Assay [18] in a line: qHTS of pediatric cancer cell lines to identify multiple opportunities for drug repurposing: Confirmatory screen for Rh30 cells (AID 1347126). Further: nearly all actives have a fitted effect of over 55% in size. Further: potency means the concentration at half of the fitted maximal effect. In outline:
as §1

Assay [19] concerns the target N-terminal Xaa-Pro-Lys N-methyltransferase 1 (Homo sapiens) (UniProt Q9BV86). Description: qHTS Assay for Inhibitors of N-terminal methyltransferase 1 (NTMT1): LOPAC validation of the NTMT1 SAHH-coupled ThioGlo3 Assay (AID 1347143).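 Further: SAH from peptide methylation measured as thiol fluorescence via SAHH coupling and ThioGlo3; nearly all actives have a fitted effect of over 70% in size.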 Further: potency means the concentration at half of the fitted maximal effect. In outline:
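NTMT1 125nM + cpds (various conc.), 1 min RT; add SAM 100uM/SAHH 10uM/ThioGlo3 15uM (addition mix). SAHH-coupled thiol detection, Ex340/Em450, t0 and 30 min RT; signal normalized to background. LOPAC 1280-cpd pilot.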

For another assay, the target named is Furin (Homo sapiens) (UniProt P09958). Description: Furin counterscreen qHTS for Zika virus inhibitors (AID 1347149).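 Further: purified recombinant full-length human furin enzyme at 5 nM; fluorescence gain from furin cutting a BOC-RVRR-AMC peptide substrate over 15 min; top concentration of the series differs between compounds; nearly all actives have a fitted effect of over 70% in size.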 In outline: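 Counterscreen measures cleavage of 2 microM BOC-RVRR-AMC, below its ~15 microM Km, by 5 nM full-length human furin at pH 7.0 after a 15-min compound preincubation. Inhibition derives from the 15-min fluorescence increase at 37C.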
Sequence of Furin (Homo sapiens) (P09958 whole entry, looked up): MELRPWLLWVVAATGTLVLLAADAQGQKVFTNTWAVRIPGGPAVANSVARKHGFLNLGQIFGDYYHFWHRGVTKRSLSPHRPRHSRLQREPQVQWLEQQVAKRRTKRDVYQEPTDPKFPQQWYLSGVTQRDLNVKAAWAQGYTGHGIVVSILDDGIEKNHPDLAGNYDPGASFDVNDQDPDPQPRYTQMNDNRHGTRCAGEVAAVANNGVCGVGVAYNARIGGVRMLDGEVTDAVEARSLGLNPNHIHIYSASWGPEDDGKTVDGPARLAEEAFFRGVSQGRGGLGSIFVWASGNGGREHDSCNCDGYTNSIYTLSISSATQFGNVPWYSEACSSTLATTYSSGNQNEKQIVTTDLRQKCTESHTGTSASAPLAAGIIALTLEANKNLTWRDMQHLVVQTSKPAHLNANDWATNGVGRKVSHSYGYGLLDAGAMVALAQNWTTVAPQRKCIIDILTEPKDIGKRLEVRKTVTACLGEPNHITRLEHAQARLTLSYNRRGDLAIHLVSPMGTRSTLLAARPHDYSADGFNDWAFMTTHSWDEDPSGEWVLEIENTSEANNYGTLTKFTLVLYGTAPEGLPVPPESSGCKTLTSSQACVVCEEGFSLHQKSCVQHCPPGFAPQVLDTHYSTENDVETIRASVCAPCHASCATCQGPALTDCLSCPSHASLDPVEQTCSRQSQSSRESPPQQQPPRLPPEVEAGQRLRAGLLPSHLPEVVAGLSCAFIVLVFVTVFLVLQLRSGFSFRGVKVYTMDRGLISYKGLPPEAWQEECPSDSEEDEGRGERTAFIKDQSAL

Inconclusive results are not listed. Active and inactive are the calls of the source. The call rests on the fitted dose curve; in most records, active means well fitted curve in the direction sought with a large enough effect; inconclusive means small, poorly fitted or top-dose-only effect, or another doubt; inactive means no such curve, though single readings can be large; an effect the other way counts as inactive or inconclusive.

Sequence of N-terminal Xaa-Pro-Lys N-methyltransferase 1 (Homo sapiens) (Q9BV86 whole entry, looked up): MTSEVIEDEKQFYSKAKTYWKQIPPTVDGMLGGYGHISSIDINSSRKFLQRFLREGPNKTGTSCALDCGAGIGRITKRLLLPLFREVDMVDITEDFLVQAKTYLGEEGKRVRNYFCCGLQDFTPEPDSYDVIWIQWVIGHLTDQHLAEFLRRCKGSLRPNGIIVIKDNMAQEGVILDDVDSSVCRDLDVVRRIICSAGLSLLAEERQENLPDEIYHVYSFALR

Take `CC(O)CN1CCN(CC(=O)[O-])CCN(CC(=O)[O-])CCN(CC(=O)[O-])CC1.[Gd+3]` (stereo not given): the Potency entry in [1] and in assay [2] was “inactive” in each case.
As to `Cc1[nH]nc2ccc(-c3cncc(OC[C@@H](N)Cc4c[nH]c5ccccc45)c3)cc12`, the Potency was 14.8 µM (active) in [1]; 2.64 µM (active) in assay [2]; 0.737 µM (active) in [3]; 1.47 µM (active) in assay [4]; 2.33 µM (active) in assay [5]; 1.65 µM (active) in assay [6]. The Potency was 2.33 µM (active) in assay [7]; 3.29 µM (active) in assay [8]; 18.5 µM (active) in assay [9]; 4.65 µM (active) in assay [11]; 2.61 µM (active) in [12]; 2.61 µM (active) in assay [13]. Besides, the Potency in assay [14] is 2.96 µM (active). Besides, the Potency entry in assay [10] is “inactive”.
In the case of `CC(C)(C)C(O)C(Oc1ccc(Cl)cc1)n1cncn1` (stereo not given), the Potency entry in [1], in assay [2], in [3], in assay [4], in assay [15] and in assay [6] was “inactive” in each case. Besides, the Potency entry in [7], in assay [8], in assay [9], in [16], in assay [17] and in assay [10] was “inactive” each time. The Potency result in assay [11], in assay [18], in assay [12], in assay [13] and in [14] was “inactive” each time.
Take `COC(=O)[C@@H](N)CCCN=C(N)N[N+](=O)[O-]`: the Potency result in [1], in assay [2] and in [19] was “inactive” throughout.
As for `CC(=O)[O][Hg][c]1ccccc1`, the Potency in [1] is 2.66 µM (active); in [2] it was 1.06 µM (active); in assay [3] it was 1.47 µM (active); in assay [4] it was 1.04 µM (active); in assay [5] it was 3.29 µM (active); in assay [15], 1.17 µM (active). For the same compound, the Potency in assay [6] is 2.33 µM (active); in assay [7] it was 0.827 µM (active); in assay [8] it was 4.14 µM (active); in assay [9], 13.1 µM (active); in assay [11], 4.65 µM (active); in [18], 1.31 µM (active). The values for the Potency in assay [12], in [13] and in [14] were 1.17 µM (active), 5.85 µM (active) and 2.64 µM (active), respectively.
Take `O=[N+]([O-])c1c(Cl)c(Cl)cc(Cl)c1Cl`: the Potency entry in assay [1], in [2], in assay [8], in assay [9], in assay [16] and in [17] was “inactive” each time. Also, the Potency entry (in [10]; in [11]; in assay [18]; in [14]; in the assay with Furin (Homo sapiens)) was “inactive” throughout.
Consider `CC(C)Oc1cccc(NC(=O)c2ccccc2C(F)(F)F)c1`, for which the Potency entry in [1] and in assay [2] was “inactive” each time.
Consider `O=S(=O)(F)Cc1ccccc1`, for which the Potency result in [1] and in [2] was “inactive” in each case.
For the compound `O=C(Nc1ccncc1)C(=O)c1cn(Cc2ccc(Cl)cc2)c2ccccc12`, the Potency entry in [1] and in [18] was “inactive” throughout. In addition, the Potency in assay [2] was 0.0743 µM (active); in [3] it was 0.465 µM (active); in assay [4] it was 0.414 µM (active); in assay [6], 0.827 µM (active); in assay [7] it was 0.233 µM (active); in [8], 0.369 µM (active). Moreover, the Potency was 0.465 µM (active) in [16]; 0.465 µM (active) in [17]; 0.414 µM (active) in assay [10]; 0.585 µM (active) in assay [12]; 0.928 µM (active) in assay [13].
For `NC1CC1c1ccccc1` (stereo not given), the Potency entry in assay [1], in assay [2] and in assay [19] was “inactive” each time.
Take `O=S(=O)(c1ccc(Cl)cc1)c1ccc(Cl)cc1`: the Potency result in assay [1] and in assay [2] was “inactive” in each case.
Consider `CC[C@@H](C(N)=O)N1CCCC1=O`, for which the Potency entry in assay [1], in assay [2] and in assay [19] was “inactive” in each case.
Regarding `Cc1ccccc1-n1c(Cn2ncc3c(N)ncnc32)nc2cccc(C)c2c1=O`, the Potency was 0.935 µM (active) in [2]; 0.522 µM (active) in assay [3]; 0.522 µM (active) in [5]; 0.293 µM (active) in [6]; 1.85 µM (active) in [7]; 23.3 µM (active) in [13]. Besides, the Potency entry in assay [4], in assay [15], in [9], in assay [16], in [17] and in assay [18] was “inactive” throughout. In addition, the Potency entry in assay [14] is “inactive”.
With `Cc1ccccc1-n1c(Cn2cnc3c(N)ncnc32)nc2cccc(C)c2c1=O`, the Potency in assay [2] is 0.59 µM (active). For the same compound, the Potency result in assay [3], in assay [4], in [15], in [6], in assay [7] and in [9] was “inactive” throughout. For the same compound, the Potency result in assay [16], in assay [17], in assay [10], in assay [11], in assay [18] and in assay [12] was “inactive” in each case. The Potency result in assay [13] and in assay [14] was “inactive” throughout.
As to `CC1=NN=C(c2ccc(N)cc2)c2cc3c(cc2C1)OCO3`, the Potency entry in [1] was “inactive”. Besides, the Potency in [19] is 56.2 µM (active).
`O=C(O)c1cc(Oc2ccc(C(F)(F)F)cc2Cl)ccc1[N+](=O)[O-]`: the Potency result (in assay [1]; in the assay with Furin (Homo sapiens)) was “inactive” each time.
In the case of `CC(C)N[C@@H]1CCn2c(=O)[nH]c3cccc(c32)[C@@H]1O`, the Potency in assay [1] was 1.48 µM (active). Further, the Potency entry in assay [3], in [5], in assay [15], in [6], in assay [8] and in [9] was “inactive” throughout. For the same compound, the Potency result in assay [16], in assay [17], in [10], in assay [11], in assay [18] and in assay [12] was “inactive” throughout. Besides, the Potency result in assay [13] and in [14] was “inactive” in each case.
For the compound `Nc1ccc(N=Nc2ccccc2)cc1`, the Potency result in [2] is “inactive”.
Turning to `Cc1c(N)nc([C@H](CC(N)=O)NC[C@@H](N)C(N)=O)nc1C(=O)N[C@H](C(=O)N[C@@H](C)[C@H](O)[C@@H](C)C(=O)N[C@@H](C(=O)NCCc1nc(-c2nc(C(=O)NCCC[S+](C)C)cs2)cs1)[C@@H](C)O)C(O[C@H]1O[C@H](CO)[C@H](O)[C@@H](O)[C@@H]1O[C@H]1O[C@H](CO)[C@@H](O)[C@H](OC(N)=O)[C@H]1O)c1cnc[nH]1` (stereo not given in full), the Potency entry in assay [1], in assay [5], in assay [15], in assay [9], in assay [16] and in [17] was “inactive” in each case. Also, the Potency result in assay [18], in [12] and in assay [13] was “inactive” in each case. Further, the Potency in assay [4] was 9.27 µM (active).

The values are drawn from PubChem BioAssay (NCATS).
